Source: PubChem BioAssay (EPA / NIEHS)
Results filed as inconclusive are left out. Calls of active or inactive are those of the source. The calls were made as follows: active = hit-call score of the fitted dose curve at least 0.9, where 1 is the maximum; inconclusive = response in the unintended direction; inactive = score below 0.9.

Assay: Tanguay_ZF_120hpf_SNOU_legacy: (Legacy) Oregon State University Tanguay Lab 120 Hour Post-fertilization zebrafish Assay for Snout Malformation (AID 2283637)
Procedure: Tanguay_ZF_120hpf_legacy is a whole embryo, multiplexed endpoint assay using zebrafish larvae exposed for 120 hours post fertilization on a 96-well plate.Tanguay_ZF_120hpf_SNOU_legacy is one of one assay component(s) measured or calculated from the Tanguay_ZF_120hpf_legacy assay. It is designed to make measurements of zebrafish development as detected with brightfield microscopy of developing zebrafish embryos.Data from the assay component Tanguay_ZF_120hpf_SNOU_legacy was analyzed into 1 assay endpoints. This assay endpoint, Tanguay_ZF_120hpf_SNOU_legacy, was analyzed in the positive analysis fitting direction relative to DMSO as the negative control and baseline of activity. Using a type of morphology reporter, gain-of-signal activity can be used to understand changes in developmentals as they relate to the whole embryo. To generalize the intended target to other relatable targets, this assay endpoint is annotated to the zebrafish development intended target family, where the subfamily is embryonic snout morphogenesis.
Zebrafish husbandry: Tropical 5D wild-type adult zebrafish were housed in at an approximate density of 1000 per 100 gallon tank at the Sinnhuber Aquatic Research Laboratory, Oregon State University, Corvallis, OR. Each tank was kept at standard laboratory conditions of 28C on a 14-h light/10-h dark photoperiod in fish water consisting of reverse osmosis water supplemented with a commercially available salt (Instant Ocean). Spawning funnels were placed into the tanks the night prior, and embryos were collected and staged. To increase bioavailability, the chorion was enzymatically removed using pronase (63.6mg/ml, >/= 3.5U/mg, Sigma-Aldrich: P5147) at 4 hours post fertilization (hpf) using a custom automated dechorionator.Chemical exposures: Six hpf dechorionated embryos were placed 1 embryo per well in a 96-well plate prefilled with 90 ul of EM using automated embryo placement systems (AEPS). Ten microliters of each row of dilution plate 2 was added to 2 exposure plates. The final DMSO concentration used was 0.64% (vol/vol). Thirty-two embryos were also exposed to 5uM trimethyltin chloride (positive control). Plates were sealed to prevent evaporation and foil covered to reduce light exposure and kept in a 28C incubator. Embryos were statically exposed until 120 hpf. At 24 hpf, embryos were assessed for photomotor response using a custom photomotor response analysis tool (PRAT) and for developmental toxicity endpoints (MO24: mortality at 24 hpf, DP: developmental progression, SM: spontaneous movement, and NC: notochord distortion). At 120 hpf, locomotor activity was measured using Viewpoint Zebralab and assessed for 18 endpoints. Zebrafish acquisition and analysis program (ZAAP), a custom program designed to inventory, acquire, and manage zebrafish data, was used to collect developmental endpoints as either present or absent (i.e., binary responses were recorded). If mortality occurred for an embryo (at either 24 or 120 hpf), the non-mortality endpoints were not measured.

Row | Compound | outcome | AC50
1 | CCCCCCCCCCCCCCCCO | inactive | –
2 | CCCCCCC(CCCCCCCCCCC(=O)OCC(COC(C)=O)OC(C)=O)OC(C)=O (stereo not given) | inactive | –
3 | NCCOCCOCCN | inactive | –
4 | Cc1ccc(C(C)(C)C)c(O)c1 | inactive | –
5 | CC(=O)S[C@H](C(=O)N[C@H]1Cc2ccccc2[C@H]2CCC[C@@H](C(=O)O)N2C1=O)C(C)C | inactive | –
6 | O=C1NC(=O)C(c2ccccc2)(c2ccccc2)N1 | inactive | –
7 | CCCC(=O)O | inactive | –
8 | CC(C)(O)c1ccc(CNC(=O)c2cccnc2Oc2ccc(F)cc2)cc1 | inactive | –
9 | NC(=Nc1ccccc1)Nc1ccccc1 | inactive | –
10 | CCCCCCCC(=O)OC | inactive | –
11 | Cc1occc(=O)c1O | inactive | –
12 | CCCCc1nc2cccnc2n1Cc1ccc(-c2ccccc2-c2nnn[nH]2)cc1 | inactive | –
13 | CCC(C)N(C)C(=O)c1cc2ccccc2c(-c2ccccc2Cl)n1 (stereo not given) | inactive | –
14 | CCCCC(CC)CO (stereo not given) | inactive | –
15 | CC(C)COC(=O)CCCCC(=O)OCC(C)C | inactive | –
16 | CC(C)c1cccc(C(C)C)c1NC(=O)NS(=O)(=O)c1cc(C(C)(C)O)co1 | inactive | –
17 | O=C(O)c1cccnc1 | inactive | –
18 | O=[Si]=O | inactive | –
19 | CC(=O)OCC(COC(C)=O)OC(C)=O | inactive | –
20 | CC(=O)[C@@]1(O)CC[C@H]2[C@@H]3CCC4=CC(=O)CC[C@]4(C)[C@H]3CC[C@@]21C | inactive | –

Row | Compound | outcome | AC50
21 | CSc1ccc(Oc2ccc(S(N)(=O)=O)cc2CN(C)C)cc1C | inactive | –
22 | Oc1ccccc1O | inactive | –
23 | OCC(O)CO | inactive | –
24 | C=CCc1ccc(OC)c(OC)c1 | inactive | –
25 | CN(C)CCCN1c2ccccc2Sc2ccc(Cl)cc21 | inactive | –
26 | CCCCCCC(C=O)=Cc1ccccc1 | inactive | –
27 | CCCCCCCCCCCCCCOS(=O)(=O)O | – | 24.7 µM (active)
28 | Nc1nc(Cl)nc2c1ncn2[C@H]1C[C@H](O)[C@@H](CO)O1 | inactive | –
29 | COc1ccc(C(=O)Nc2nc3ccccc3c(NCc3ccccc3)c2C#N)cc1 | inactive | –
30 | O=C1c2c(O)cccc2Cc2cccc(O)c21 | inactive | –
31 | O=C(N[C@@H](c1ccccc1)[C@@H]1CCCCN1)c1cccc(C(F)(F)F)c1Cl | inactive | –
32 | CCc1cc(C2=C(C(=O)O)N(c3ccccc3C(F)(F)F)S(=O)(=O)c3ccccc32)cc2c1OCO2 | inactive | –
33 | O=Cc1ccccc1C=O | inactive | –
34 | COC(=O)CCCC(=O)OC | inactive | –
35 | CS(=O)(=O)c1ccc([C@@H](C[C@H]2CCC(=O)C2)C(=O)Nc2cnccn2)cc1Cl | inactive | –
36 | C/C=C/C=C/C(=O)O | inactive | –
37 | CCCCCCCCCC[N+](C)(C)[O-] | inactive | –
38 | CCCCOC(=O)CCCCC(=O)OCCCC | inactive | –
39 | CC(C)NCC(O)c1ccc(O)c(O)c1 (stereo not given) | inactive | –
40 | CCCC[C@H]1CN(CC2CCOCC2)C(=O)OC12CCN(C1(C)CCN(C(=O)c3c(C)ncnc3C)CC1)CC2 | inactive | –
